Screening data (PubChem)
AMA1 RON2 block = qHTS for Inhibitors of AMA1-RON; Towards Development of Antimalarial Drug Lead: Primary Screen; Plasmodium falciparum AMA1 (3D7) - RON2 peptide interaction; AlphaScreen AMA1-biotinylated RON2 peptide binding; Potency, µM (highest dose often 58.2 µM), inactives show top-dose activity change, negative = inhibition, most hits filed as inhibitors; 360,000 tested, 0.2% active; AID 720542, 2013;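 further: 0% = vehicle wells and -100% = peptide control; nearly all actives have a fitted effect of over 45% in size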
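AMA1 (3D7) with his tag at 25 nM final met compounds first, then biotinylated RON2 peptide at 25 nM; detection used donor plus acceptor beads, 10 µg/mL apiece, read by AlphaScreen after 30 min at room temperature.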
AmpC inh detg = qHTS Inhibitors of AmpC Beta-Lactamase (assay with detergent) | Potency, µM (series often up to 114 µM), inactives show at the top dose activity change, negative = inhibition, hits mostly inhibitors | P00811 | AID 485294, 2010 | 370,000 tested, 0.041% active | AmpC hydrolysis of nitrocefin, absorbance 480 nm, 0.01% Triton;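 further: 0% = no-compound wells and -100% = no-enzyme wells; nearly all actives have a fitted effect of over 25% in size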
Target sequence (P00811 whole entry, looked up): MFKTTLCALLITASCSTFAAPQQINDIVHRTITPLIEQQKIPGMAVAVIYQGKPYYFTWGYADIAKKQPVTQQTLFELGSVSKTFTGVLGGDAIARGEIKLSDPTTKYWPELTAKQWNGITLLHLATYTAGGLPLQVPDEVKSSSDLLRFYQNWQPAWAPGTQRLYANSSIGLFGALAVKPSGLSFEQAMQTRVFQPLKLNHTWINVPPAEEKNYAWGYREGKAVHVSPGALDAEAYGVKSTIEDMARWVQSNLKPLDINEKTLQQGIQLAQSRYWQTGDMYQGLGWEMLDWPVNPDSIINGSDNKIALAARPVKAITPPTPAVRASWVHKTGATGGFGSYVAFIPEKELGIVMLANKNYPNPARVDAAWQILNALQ
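20 mM phosphate pH 7.0 + 0.01% (detergent screen) or 0.0001% Triton X-100; 5.3 nM AmpC reagent; cpd preinc 15 min RT; nitrocefin (800 uM stock) to start; A480 q20 s × 4 min; Activity was normalised to no-enzyme and no-compound control wells.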
AmpC inh no detg = qHTS Inhibitors of AmpC Beta-Lactamase (assay without detergent). AmpC nitrocefin hydrolysis, absorbance 480 nm, 0.0001% Triton. Potency, µM (titrated, usually from 57.1 µM), without a hit: at the highest dose activity change, negative = inhibition, usual class: inhibitors. 330,000 tested, 0.52% active;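 further: plate controls were no compound for no effect and no enzyme for full effect; nearly all actives have a fitted effect of over 20% in size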
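AmpC (5.3 nM in the dispensed reagent) in 20 mM phosphate pH 7.0 with 0.01% (detergent screen) or 0.0001% Triton X-100 was preincubated with compounds for 15 min at room temperature. Nitrocefin was then added from an 800 uM solution, and hydrolysis was followed at 480 nm.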
Vaccinia Venus = qHTS for Stage-Specific Inhibitors of Vaccinia Orthopoxvirus: Venus Reporter Primary qHTS. Potency, µM (highest dose often 36.5 µM), for inactives: top-dose activity change, negative = inhibition, actives largely listed as inhibitors. 330,000 tested, 0.46% active. Vaccinia virus Venus reporter expression, fluorescence. AID 720580, 2013; calls by dose curve; tested in A549 cells; further: on the % scale 0 is the no-effect control and ±100 the full control effect; nearly all actives have a fitted effect of over 30% in size
VACV mCherry inh = qHTS for Stage-Specific Inhibitors of Vaccinia Orthopoxvirus: mCherry Reporter Primary qHTS. Vaccinia virus mCherry reporter infection, fluorescence. Potency, µM (series often up to 36.5 µM), for the others: at the highest dose activity change, negative = inhibition, usual class: inhibitors. 310,000 tested, 0.63% active. AID 720579, 2013; calls by dose curve; tested in A549 cells; further: on the % scale 0 is the no-effect control and ±100 the full control effect; nearly all actives have a fitted effect of over 35% in size
SARS PLpro yeast = qHTS of Yeast-based Assay for SARS-CoV PLP; S. cerevisiae expressing SARS-CoV PLpro, growth rescue; Potency, µM (titrated, usually from 32.9 µM), for the others: top-dose activity, positive = growth rescue, hits mostly activators; 330,000 tested, 0.19% active; calls by dose curve; further: 0% is about no effect; nearly all actives have a fitted effect of over 55% in size
Starred values were filed as active, the others as inactive; i = inactive; ? = inconclusive; . = no result shown; [ ] = remark or other dose. Sampled rows, rich in hits. Any-hit rate of the full collection: about 1.4%. Unless noted, the call rests on the fitted dose curve; in most records, active means well fitted curve in the direction sought with a large enough effect; inconclusive means small, poorly fitted or top-dose-only effect, or another doubt; inactive means no such curve, though single readings can be large; an effect the other way counts as inactive or inconclusive. Potency means the concentration at half of the fitted maximal effect.

SMILES	AMA1 RON2 block	AmpC inh detg	AmpC inh no detg	Vaccinia Venus	VACV mCherry inh	SARS PLpro yeast
Cc1ccc(C)c(NC(=O)CN(C)C(=O)[C@@H](NC(N)=O)C(C)C)c1	-1%	-5%	-8%	-23%	i	0%
COC(=O)c1ccc([C@H]2CC(=O)O2)cc1	-4%	?	-4%	?	11µM*	0%
CSCCC(NS(=O)(=O)c1ccc2ccccc2c1)C(=O)OCC(=O)c1ccc(C(C)C)cc1 (stereo not drawn)	-13%	-7%	7.9µM*	-12%	-7%	-7%
O=C(COc1ccccc1C(=O)OCC(=O)N1CCOCC1)Nc1ccc(Br)cc1	.	.	.	-17%	i	.
COc1cccc(/C=N/NC(=S)Nc2cccc(S(=O)(=O)N(C)C)c2)c1	69%	-1%	-37%	.	.	-1%
Cc1nonc1C(=O)N/N=C/c1ccncc1	-2%	2%	-15%	-7%	i	-1%
O=C1N=c2ccccc2=C1c1sc(NS(=O)(=O)Cc2ccccc2)nc1O	-14%	-12%	3.5µM*	.	.	1%
O=c1c2c3c(sc2[nH]c(=S)n1Cc1ccco1)CCC3	109%	3%	20µM*	-2%	8%	-1%
Cc1cccc(N2CCN(C(=O)Cn3sc4nc(C)cc(C)c4c3=O)CC2C)c1 (stereo not drawn)	-4%	50µM*	-16%	-27%	i	.
COc1ccc(C(=O)CC(c2ccc(OC)c(OC)c2)c2c(O)c3ccccc3oc2=O)cc1OC (stereo not drawn)	1%	.	.	-17%	i	.
CCN(CC)S(=O)(=O)c1ccc(-c2nnc(SCC(=O)N3CCOCC3)o2)cc1	-3%	-14%	37%	3.5µM*	2.5µM*	-1%
COc1ccc(C2Nc3ccccc3C(=O)N2Cc2ccco2)cc1 (stereo not drawn)	.	.	.	-9%	i	.
Cc1cc(C)nc(Sc2ccc3nnnn3n2)n1	0%	?	-10%	3.5µM*	0.5µM*	0%
N#Cc1c(C(F)(F)F)cc(=O)n2c1[nH]c1ccccc12	34%	-1%	-13%	?	10µM*	-21%
O=C(CCl)N(c1ccccc1)C1CCS(=O)(=O)C1 (stereo not drawn)	7%	?	-23%	11µM*	10µM*	-14%
CCCCCCNC(=O)O[C@H]1Cn2c(=O)n(CCCCCC)c(=O)n2[C@@H]2CN(S(=O)(=O)c3ccc(C)cc3)C[C@]12O	0%	.	.	16µM*	?	.
S=C(NNc1cccc(Cl)c1)NC1CCCCC1	6.3µM*	-1%	-33%	-20%	-21%	-36%
COc1cc2nc(N3CCN(C)CC3)nc(NC3CCN(C)CC3)c2cc1OC	.	.	.	-30%	-15%	.
O=C1C(Cl)=C(Nc2ccc3cn[nH]c3c2)C(=O)c2ccccc21	-17%	-3%	-38%	8.9µM*	?	-5%
Cc1ccc(S(=O)(=O)NC(=O)Nc2nnc(C)s2)cc1	-8%	2%	0.4µM*	.	.	-2%
CCC[N+](C)(C)c1ccc(/C=C/c2ccnc3ccccc23)cc1	.	.	.	i	i	.
CCN(CCNC(=O)C1CCN(Cc2nc(-c3cccc(Cl)c3)oc2C)CC1)c1ccccc1	?	-6%	172%	11µM*	14µM*	-2%
COc1ccccc1-c1ccnc(-n2ncc(C(=O)NC(C)(C)CO)c2C2CC2)n1	.	.	.	-16%	-3%	.
O=C(Cc1ccc(-c2ccccc2)cc1)NO	.	.	.	-19%	-19%	.
Cn1nnc2c(N3CCN(Cc4ccccc4)CC3)ncnc21	.	.	.	-19%	-26%	.
SMILES	AMA1 RON2 block	AmpC inh detg	AmpC inh no detg	Vaccinia Venus	VACV mCherry inh	SARS PLpro yeast
CC(C)CCNC(=O)C(c1ccc(O)cc1)N(Cc1cccs1)C(=O)C1COc2ccccc2O1 (stereo not drawn)	-12%	?	-32%	28µM*	11µM*	4%
COC(=O)c1ccc(NC(=O)c2ccccc2OCC(=O)Nc2ccc(Br)cc2)cc1	.	.	.	?	-27%	.
COc1ccccc1CNC(=O)C1CCCN(c2nnc(-n3c(C)ccc3C)s2)C1 (stereo not drawn)	.	0%	.	-3%	-12%	.
O=C(CSc1n[nH]c(=O)[nH]c1=O)Nc1ccc2c(c1)C(=O)c1ccccc1C2=O	-6%	?	-42%	8%	?	-1%
C=CCn1c(SCC(=O)NCCCC)nc2scc(-c3ccco3)c2c1=O	-20%	?	-23%	-13%	-6%	8%
COc1ccc(C(=O)c2sc(NC(C)C)nc2N)cc1OC	-6%	-2%	-26%	11µM*	.	12%
COc1cc(/C=c2\[nH]c(=O)/c(=C/c3cc(OC)c(OC)c(OC)c3)[nH]c2=O)cc(OC)c1OC	.	.	.	6%	-14%	.
CC1(C)N=C(N)N=C(N)N1c1ccc(OCC(=O)Nc2ccccc2)c(Cl)c1	-3%	.	.	?	4µM*	.
COc1ccc(-c2csc(NC(=O)CSc3ccc(Br)cc3)n2)c(OC)c1	-16%	-1%	35µM*	-12%	-6%	8%
COc1cccc(CN2CCCC(c3nc(C)ncc3-c3ccc(F)cc3)C2)c1OC (stereo not drawn)	.	.	.	-17%	i	.
Cc1ccc2nc(-c3ccc(SCC(=O)Nc4nnc(C)s4)nc3)[nH]c2c1	-12%	-6%	-57%	11µM*	?	8%
COc1ccc(N2CCN(C(=O)c3cccnc3SCc3cccc(Br)c3)CC2)cc1	32µM*	4%	113%	-17%	-7%	-1%
C/C(=N\NC(=O)CCCNc1ccccc1)c1ccncc1	-3%	5%	-10%	-7%	-2%	1%
O=C(Nc1ccc(F)cc1)Nc1ccc(N2CCCC2)c(S(=O)(=O)Nc2ccccc2Cl)c1	1%[11.6 µM]	-3%	-36%	11µM*	11µM*	4%
COC(=O)C1CC23C=CCN4CCC5(c6ccccc6NC15C2C)C43 (stereo not drawn)	-14%	-11%	105%	?	13µM*	2%
CN(C)c1ccc(C(=O)Nc2cccc(S(=O)(=O)N3CCCC3)c2)cc1	1%	-15%	28µM*	.	.	0%
COc1cc(CN2CCC3(CCC(CNC(=O)c4ccccc4)O3)CC2)cc(OC)c1 (stereo not drawn)	.	.	.	-6%	i	.
O=c1[nH]c2ccc(Br)cc2c(-c2ccccc2)c1N1CCOCC1	-4%	?	1µM*	?	?	?
CCCCS(=O)(=O)Nc1ccc2c(c1)ncn2C1CCCCC1	4%	1%	-14%	-9%	-18%	2%
CC1(c2ccccc2)C(C#N)C(=O)NC(=O)C1C#N (stereo not drawn)	28%	.	.	-8%	-3%	.
